Measurements: PubChem BioAssay AID504332 (National Center for Advancing Translational Sciences (NCATS), 2011)
The whole screen tested about 350,000 compounds, of which about 31,000 (8.9%) were called active. Entries that show only a call come without a potency. Inconclusive results (about 15%) are left out. For the sample, actives were picked, then their nearest neighbours and some compounds at random. Unmarked numbers belong to inactive results. Calls follow the shape of the dose curve; as a rule, active = well fitted inhibition curve with a large enough effect; inconclusive = small, poorly fitted or top-dose-only effect; inactive = no such curve, though single readings can be large or run the other way.

Target: Histone-lysine N-methyltransferase EHMT2 (Homo sapiens) (UniProt Q96KQ7)
Assay: qHTS Assay for Inhibitors of Histone Lysine Methyltransferase G9a; also: nearly all actives have a fitted effect of over 75% in size
Conditions: G9a H3K9 monomethylation, AlphaScreen, 2 h; series mostly up to 59 µM
Procedure, shortened: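 G9a (20 nM) was preincubated 15 min with compound, then reacted 2 h at room temperature with 500 nM biotin-H3K9 peptide and 20 µM SAM. Monomethyl-H3K9 detected by AlphaScreen using anti-H3K9me1 antibody.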
Potency is read from the fitted curve at half-maximal effect.

Chain of Histone-lysine N-methyltransferase EHMT2 (Homo sapiens) (Q96KQ7 913-1193 limits assumed): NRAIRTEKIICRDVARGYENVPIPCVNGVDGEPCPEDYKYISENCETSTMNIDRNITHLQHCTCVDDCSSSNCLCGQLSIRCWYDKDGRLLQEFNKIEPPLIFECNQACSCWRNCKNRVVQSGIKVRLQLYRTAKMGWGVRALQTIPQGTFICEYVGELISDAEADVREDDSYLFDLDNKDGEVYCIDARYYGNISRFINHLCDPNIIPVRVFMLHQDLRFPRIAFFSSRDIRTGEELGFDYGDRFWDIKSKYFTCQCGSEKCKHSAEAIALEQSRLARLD

Row | Structure (SMILES) | Potency | activity, negative = inhibition
1 | Cc1cc(C)n(-c2nc(O)cc(=O)[nH]2)n1 | 4.47 µM (active) | 
2 | Cc1ccc(-n2c(SCC(=O)N3CCC(C(=O)O)CC3)nc3ccccc3c2=O)cc1C | inactive | 
3 | Cc1cc([N+](=O)[O-])ccc1NC(=O)c1ccc(NC(=O)C(C)C)cc1 | inactive | 
4 | COc1ccc(C2CC(c3cccs3)=NN2c2ccccc2)cc1 (stereo not drawn) | inactive | 
5 | CC(NC(=O)c1cc2c(=O)n3ccccc3nc2n(C(C)C)c1=N)c1ccccc1 (stereo not drawn) | inactive | 
6 | OCCNc1nc(Nc2ccc(Cl)c(Cl)c2)nc2ccccc12 | 50.1 µM (active) | 
7 | CC(CCc1ccccc1)NC(=O)COC(=O)c1ccc(F)cc1 (stereo not drawn) | inactive | 
8 | NC(=O)CC[C@@H]1NC(=O)[C@H](CO)NC(=O)c2cc([N+](=O)[O-])cc(I)c2NCC[C@@H](C(N)=O)NC1=O | 10 µM (active) | 
9 | O=C(COC(=O)c1ccccc1)Nc1cccc(S(=O)(=O)N2CCOCC2)c1 |  | 2.49% [at 102 µM]
10 | O=C(CSc1nnc(-c2ccco2)n1CC1CCCO1)c1ccccc1 (stereo not drawn) | 50.1 µM (active) | 
11 | CNS(=O)(=O)c1cccc(C(=O)OCC(=O)N2c3ccccc3NC(=O)C2(C)C)c1 |  | 10.5% [at 12.7 µM]
12 | Cc1ccc(NC(=S)Nc2ncccc2C)c(C)c1 | 31.6 µM (active) | 
13 | Cc1ccn(CCC(=O)N2c3ccccc3CC2C)n1 (stereo not drawn) | inactive | 
14 | COc1cc(NC(=O)c2nc3ccccc3nc2C)cc(OC)c1OC | inactive | 
15 | COc1ccccc1-c1ccnc2[nH]n(-c3ccccc3)c(=O)c12 | inactive | 
16 | CN(Cc1cnccn1)C(=O)c1cc(COc2cccc(C(F)(F)F)c2)on1 |  | 9.71% [at 102 µM]
17 | C=CCn1c(SCn2nnc3ccccc3c2=O)nnc1-c1ccc(Cl)cc1 | 44.7 µM (active) | 
18 | COc1cc(OC)c(NC(=O)N2CC3CCCN3c3ccccc32)cc1Cl (stereo not drawn) | 8.91 µM (active) | 
19 | COC(=O)c1ccc(NC(=O)CSc2nnc(-c3ccncc3)n2C)cc1 | inactive | 
20 | Cc1cc(Nc2ccc(C(=O)N3CCCCC3)cc2)c2cccc(C)c2n1 | inactive | 
21 | CC(=O)Nc1nc(C)c(-c2csc(Nc3ccc(S(N)(=O)=O)cc3)n2)s1 | inactive | 
22 | Cc1ccc(N2CC(c3nnc(Cc4ccccc4Cl)o3)CC2=O)cc1 (stereo not drawn) | inactive | 
23 | CCn1nc(C(=O)OCC(=O)N2c3ccccc3CC2C)c2ccccc2c1=O (stereo not drawn) | inactive | 
24 | CCn1c(=O)n(CC)c2cc(N3CCCC3)c(NC(=O)c3ccccc3Br)cc21 | 44.7 µM (active) | 

Row | Structure (SMILES) | Potency | activity, negative = inhibition
25 | CCN(CC)P(=O)(/C(Cl)=C\Nc1c(C)n(C)n(-c2ccccc2)c1=O)N(CC)CC | 31.6 µM (active) | 
26 | COc1ccc(NC(=O)c2sc3nc(-c4cc5cccc(OC)c5oc4=O)[nH]c(=O)c3c2C)cc1 | inactive | 
27 | CCS(=O)(=O)Nc1ccc(C2=NN(S(=O)(=O)c3ccc(F)cc3)C(c3ccco3)C2)cc1 (stereo not drawn) | 79.4 µM (active) | 
28 | Cc1ccc(CN2C(=O)SC(Nc3ccccc3)C2=O)cc1 (stereo not drawn) | inactive | 
29 | COc1ccc(CCNC(=S)N2CCN(S(=O)(=O)c3ccc(Cl)cc3)CC2)cc1 | inactive | 
30 | O=C(Cn1c(=O)n(Cc2cccs2)c(=O)c2cccnc21)Nc1ccc(F)cc1 | inactive | 
31 | Cc1ccc(N/N=C2\COC(C)(C)CC2=O)cc1 | 44.7 µM (active) | 
32 | OCc1cnc(SCc2ccc(F)cc2)n1Cc1ccc(F)cc1 | inactive | 
33 | N#CC1(NC(=O)COc2ccc3oc4ccccc4c3c2)CCCCC1 | inactive | 
34 | Cc1ccc(S(=O)(=O)n2nc(-c3ccc(Cl)cc3)nc2NCc2ccccc2)cc1 | inactive | 
35 | CCN(CC)CCN(C(=O)c1cccc([N+](=O)[O-])c1)c1nc2ccc(OC)cc2s1 | 50.1 µM (active) | 
36 | CCCCn1c(N)c(N(CCOC)C(=O)c2cccc(OCc3ccccc3)c2)c(=O)[nH]c1=O | inactive | 
37 | CCN(CC)CCNC(=O)CN1N=C(c2ccc(OC)cc2)CCC1=O | inactive | 
38 | COC(=O)c1cc(NC(=O)CCS(=O)(=O)c2cc(Br)cc3c2N(C(=O)C2CC2)CC3)cc(C(=O)OC)c1 | inactive | 
39 | COc1ccc(-c2cc(C(F)(F)F)n3nc(-c4ccccc4)cc3n2)cc1OC | inactive | 
40 | O=C(c1ccccc1)c1ccc(OC(=O)N2CCCC2)cc1 | inactive | 
41 | Cc1ccc(-n2ncc(C(=O)N(C)Cc3ccccc3)c2-n2cccc2)cc1 | inactive | 
42 | Cn1cnc([N+](=O)[O-])c1Sc1n[nH]c(N)n1 | inactive | 
43 | O=C(CCC(=O)c1cccs1)NC1CCCCCC1 | inactive | 
44 | Cc1ccc(C(=O)N2CC(=O)Nc3ccccc32)o1 | inactive | 
45 | COc1ccc(C(=O)CSc2c(C(C)C)cnc3c2c(=O)n(C)c(=O)n3C)cc1 | inactive | 
46 | Cc1ccc(C(=O)NC(=S)NCc2cccnc2)cc1 | inactive | 
47 | CNC(=O)C1CC(=O)N(c2ccc(OCC(=O)Nc3ccccc3C)cc2)C1 (stereo not drawn) | inactive | 
48 | Cc1ccc(C)c(N2CCN(C(=O)CCc3c(C)nc4c(c3C)c(=O)n(C)c(=O)n4C)CC2)c1 | inactive | 

Row | Structure (SMILES) | Potency | activity, negative = inhibition
49 | OC(C#CCN1CCOCC1)(c1ccccc1)C1CCCCC1 (stereo not drawn) | inactive | 
50 | O=[N+]([O-])c1cc(C(F)(F)F)ccc1NCCc1ccncc1 | inactive | 
51 | Cc1nnc(SCC(=O)Nc2ccc(S(=O)(=O)Nc3ccc(Cl)nn3)cc2)s1 | 79.4 µM (active) | 
52 | Cc1ccc(S(=O)(=O)n2nc(C)c(S(=O)(=O)N3CCCCCC3)c2C)cc1 | inactive | 
53 | S=C(NCc1ccco1)NCc1ccccc1Cl |  | -7.27% [at 102 µM]
54 | CCCCOC(=O)Cn1c(=O)n(CC(=O)OCCCC)c2cc(C)ccc21 | inactive | 
55 | COc1ccc(C(=O)Nc2ccc3nc(N4CCCCC4)cc(C)c3c2)cc1OC | inactive | 
56 | CCc1ccc(NC(=O)N2CCc3ccccc3C2)cc1 | inactive | 
57 | CCCC(=O)C1=C(N(C)c2ccccc2)CC(C)(C)C(C(=O)OC)C1=O (stereo not drawn) | inactive | 
58 | CCc1ccc(NC(=O)NC(C)c2ccc3c(c2)OCO3)cc1 (stereo not drawn) | inactive | 
59 | Cc1cc(/C=C2/SC(=O)N(CC(=O)OC(C)C)C2=O)c(C)n1C |  | 19.4% [at 12.7 µM]
60 | NC(=O)N/N=C\c1cccs1 | inactive | 
61 | O=C(NCc1ccccc1)C(c1ccco1)N(C(=O)c1csnn1)c1ccccc1F (stereo not drawn) |  | 1.04% [at 102 µM]
62 | Cc1cc(NCc2ccco2)n2c(nc3ccccc32)c1C#N | inactive | 
63 | COc1ccc(OCCCC(=O)Nc2cccc(S(=O)(=O)N3CCCCCC3)c2)cc1 |  | -48.2% [at 12.7 µM]
64 | COc1ccc(OC)c(CNC(=O)Cn2nc(C)c3c(C)n(-c4ccc(C)cc4)nc3c2=O)c1 | inactive | 
65 | S=C(Nc1cccc(Br)c1)N1CCn2cccc2C1c1cccnc1 (stereo not drawn) | 50.1 µM (active) | 
66 | Fc1ccc(CN2CCc3nc(Nc4ccccc4)ncc3C2)cc1F | inactive | 
67 | Cc1c(-c2cccc(NC(=O)C(C)(C)C)c2)nc2ncccn12 | inactive | 
68 | O=C(c1cc(-c2ccc(F)cc2)on1)N1CCN(c2ccc(F)cc2)CC1 | inactive | 
69 | CCOC(=O)c1ccc(NC2Nc3cc(C)nn3S2)cc1 (stereo not drawn) | 3.16 µM (active) | 
70 | Cc1ccc(F)cc1S(=O)(=O)N1CCC(c2nc3ccccc3s2)CC1 | inactive | 
71 | CC1CC(C)CN(C(=O)COC(=O)c2ccc3ncsc3c2)C1 (stereo not drawn) |  | -10.9% [at 12.7 µM]
72 | Cc1cccc(OCCNC(=O)CSc2ccc(C(F)(F)F)cc2[N+](=O)[O-])c1 | inactive | 

Row | Structure (SMILES) | Potency | activity, negative = inhibition
73 | CN(C)c1ccc(/C=C/C(=O)c2ccc(C(C)(C)C)cc2)cc1[N+](=O)[O-] | 12.6 µM (active) | 
74 | CCc1ccc(NC(=O)COC(=O)c2cccs2)cc1 | inactive | 
75 | CCOc1ccc(NC(=O)c2cnn(-c3ccccc3)c2-n2cccc2)cc1 | inactive | 
76 | CCOc1ccc(NC(=O)c2c(NC(=O)Cc3ccccc3)sc3c2CCC(C)C3)cc1 (stereo not drawn) | 2 µM (active) | 
77 | Cc1cc(=O)[nH]c(SCC(N)=O)c1C#N |  | 9.52% [at 2.33 µM]
78 | CC(C)Oc1ccc(CNC(=O)C2CCN(c3nc4ccccc4n(C)c3=O)CC2)cc1 | inactive | 
79 | O=C(NC1CCN(Cc2ccccc2)CC1)c1c(F)cccc1F | inactive | 
80 | N#C/C(=C\c1ccccc1C(F)(F)F)C(=O)Nc1ccccc1F | inactive | 
81 | O=C(NCc1ccc2c(c1)CCN2C(=O)c1ccccc1)c1ccccc1 | inactive | 
82 | CCOc1cc(C(=O)Nc2nnc3n2CCS3)cc(OCC)c1OCC | inactive | 
83 | CCN(C(=O)CSc1ncn[nH]1)c1cccc2ccccc12 | 22.4 µM (active) | 
84 | CC1=C(c2ccc(Cl)cc2)S(=O)(=O)N=C1N1CCN(c2cc(C)ccc2C)CC1 | inactive | 
85 | N=c1c2c3c(sc2ncn1N)CCCC3 | inactive | 
86 | Cc1cccc(NC(=O)CN2CCCN(S(=O)(=O)c3ccc(Br)s3)CC2)c1 | 39.8 µM (active) | 
87 | CCc1nnc(NC(=O)/C=C/c2ccc(C)o2)s1 | inactive | 
88 | O=C(Nc1cccc(Cl)c1N1CCOCC1)c1cccnc1 |  | 49.1% [at 102 µM]
89 | CCOCCc1nn2c(=O)cc(COC(=O)CNC(=O)c3ccc(C(C)(C)C)cc3)nc2s1 | inactive | 
90 | CNC(=S)N1N=C(c2ccccc2)CC1c1ccc(Br)cc1 (stereo not drawn) | inactive | 
91 | Cc1ccc2nc(/C(C#N)=C/c3ccccc3F)[nH]c2c1 | inactive | 
92 | S=C(NCCCc1cnc[nH]1)NCCCN(Cc1ccc(Cl)c(Cl)c1)c1ccc(Br)cn1 | 25.1 µM (active) | 
93 | Cc1cc(C)c(CN2CCN(C(=O)Cn3ccc(NC(=O)OCc4ccccc4)nc3=O)CC2)c(C)c1 |  | -47.4% [at 0.501 µM]
